Assay outcomes: PubChem, National Center for Advancing Translational Sciences (NCATS)
The list is not random: actives were taken first. Their share in the collection is about 0.96%.
TRPML1 blocker: qHTS for Inhibitors of the Human Mucolipin Transient Receptor Potential 1 (TRPML1) | Mucolipin-1 (Homo sapiens), Q9GZU1 | TRPML1-inducible cells, Ca2+ dye fluorescence, FDSS; hits give low values; inhibition of EC80 agonist-evoked calcium signal | hit rate 0.02% among 390,000 | activity change, negative = inhibition, % (no concentration beside the values); in the data active = activity change below about -50%; inconclusive = between about -30% and that limit;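 also: stimulus is agonist 54-4 at its EC80 concentration; % is scaled to controls: 0 for no effect and ±100 for the full control effect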
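Calcium fluorescence in TRPML1-DL cells induced overnight with Tet: a 110 s read after compound pin addition, then a 110 s antagonist read after challenge with 54-4 at 4 uM final (EC80).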
TRPV1 agonist: HTS Assay for Compounds that Act as Agonists of the Vanilloid Receptor 1 | TRPV1-expressing cells, Fluo-8 calcium influx, agonist mode | activation, % at 8.33 µM | hit rate 0.19% among 320,000 | Transient receptor potential cation channel subfamily V member 1 (Homo sapiens), Q8NER1 | AID 540275, 2011; in the data active = activation above about 80%; inconclusive = between about 30% and that limit; also: 0% is about no effect
Target sequence (Q8NER1 whole entry, looked up): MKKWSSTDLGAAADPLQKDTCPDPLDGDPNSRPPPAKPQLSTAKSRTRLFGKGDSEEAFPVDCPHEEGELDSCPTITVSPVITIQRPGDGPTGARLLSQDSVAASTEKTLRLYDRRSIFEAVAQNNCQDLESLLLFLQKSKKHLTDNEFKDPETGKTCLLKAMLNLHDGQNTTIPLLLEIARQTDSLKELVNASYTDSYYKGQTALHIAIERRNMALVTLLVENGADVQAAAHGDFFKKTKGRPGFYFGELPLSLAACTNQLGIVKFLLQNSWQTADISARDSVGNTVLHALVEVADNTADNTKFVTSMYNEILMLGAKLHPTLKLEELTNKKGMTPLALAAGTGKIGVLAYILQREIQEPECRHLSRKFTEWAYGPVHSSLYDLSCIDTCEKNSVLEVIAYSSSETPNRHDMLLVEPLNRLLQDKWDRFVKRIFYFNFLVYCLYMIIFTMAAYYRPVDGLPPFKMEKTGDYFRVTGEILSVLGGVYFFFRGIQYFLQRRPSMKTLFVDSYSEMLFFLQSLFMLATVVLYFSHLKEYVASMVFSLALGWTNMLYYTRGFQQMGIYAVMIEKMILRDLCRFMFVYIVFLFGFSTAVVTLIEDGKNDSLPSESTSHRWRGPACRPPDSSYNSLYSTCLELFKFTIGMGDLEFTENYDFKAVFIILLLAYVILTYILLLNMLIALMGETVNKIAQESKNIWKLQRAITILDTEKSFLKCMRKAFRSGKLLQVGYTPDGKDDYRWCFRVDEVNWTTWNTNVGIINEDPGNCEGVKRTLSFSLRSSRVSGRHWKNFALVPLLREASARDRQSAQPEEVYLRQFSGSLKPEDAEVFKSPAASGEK
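TRPV1-expressing cells were cultured overnight at 35.5C and loaded with Fluo-8 calcium dye for 40 to 90 min at room temperature. After a 10 s baseline, compound was added and calcium influx was read kinetically for 3 min (ex 480/em 520 nm).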
TRPML1 ag: qHTS for Agonists of the Human Mucolipin Transient Receptor Potential 1 (TRPML1) | TRPML1-expressing cells, Ca2+ dye fluorescence, FDSS | activation, % (no concentration beside the values) | hit rate 0.12% among 410,000; in the data active = activation above about 50%; inconclusive = mostly about 30% to 49%; also: 0% is about no effect
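In this qHTS format, compounds were pin-transferred onto Ca8-dye-loaded TRPML1-DL cells induced with Tet overnight, and intracellular Ca2+ fluorescence was recorded kinetically for 110 s after a 10 s baseline. A subsequent 4uM final 54-4 (EC80) addition followed by a second 110 s read served as the antagonist phase.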
TRHR enhancer-1: qHTS for Small Molecule Agonists and Allosteric Enhancers of Human TRH Receptor: Primary Screen for Enhancers | enhancement, % at 2 µM | TRHR cells, fluo-8 calcium fluorescence, EC20 TRH enhancement | Thyrotropin-releasing hormone receptor (Homo sapiens), P34981 | hit rate 0.66% among 360,000; in the data active = enhancement above about 30%; also: 0% is about no effect
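TRHR-expressing cells loaded with fluo-8 calcium dye were read kinetically (ex 480/em 530) during compound addition, then stimulated with an EC20 of TRH (10 nM final). Enhancement of the Gq-mediated intracellular calcium response was scored.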
TRHR agonist-1: qHTS for Small Molecule Agonists and Allosteric Enhancers of Human TRH Receptor: Primary Screen for Agonists | TRHR cells, calcium flux fluo-8, FDSS agonist mode | activation, % at 2 µM | AID 493084, 2011 | hit rate 0.18% among 360,000; in the data active = activation above about 30%; also: 0% is about no effect
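Agonist-mode FDSS calcium read (Ex 480/Em 530, 1 s cycles) in 1536-well TRHR cells with fluo-8 dye, after 10-cycle baseline and 23 nL compound addition; TRH at EC20 (10 nM final) added afterwards for the enhancer phase.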
TRPV1 PAM: HTS Assay for Compounds that Act as Potentiators of the Vanilloid Receptor 1. hit rate 0.02% among 320,000. AID 540277, 2011. potentiation, % at 8.33 µM. TRPV1-expressing cells, Fluo-8 calcium influx, capsaicin EC20 potentiation. Transient receptor potential cation channel subfamily V member 1 (Homo sapiens), Q8NER1; in the data active = potentiation above about 80%; inconclusive = between about 30% and that limit; also: 0% is about no effect
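Cells expressing TRPV1 were dye-loaded with Fluo-8 and read kinetically: 10 s baseline, 3 min after compound (agonist portion), then 2 min after EC20 capsaicin (allosteric enhancer portion). Calcium-bound dye fluorescence at 480/520 nm.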
TRHR enhancer-2: qHTS for Small Molecule Agonists and Allosteric Enhancers of Human TRH Receptor: Confirmation Screen for Enhancers | shares compounds with TRHR enhancer-1 | activity change, negative = inhibition, % at 46.1 µM | AID 493076, 2011 | TRH receptor cell assay, enhancer confirmation qHTS | 970 tested, under 10 active;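 also: compound effect scored on response to added TRH at EC20 of 10 nM; 0% is about no effect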
TRHR agonist-2: qHTS for Small Molecule Agonists and Allosteric Enhancers of Human TRH Receptor: Confirmation Screen for Agonists; shares compounds with TRHR enhancer-1; hit rate 8% among 970; AID 493078, 2011; Potency, µM (highest dose often 46.1 µM), for the others: top-dose activation, most hits filed as activators; TRHR-expressing cells, agonist activation read-out; also: potency is read from the fitted curve at half-maximal effect; 0% is about no effect; nearly all actives have a fitted effect of over 75% in size
An asterisk follows results filed as active; u = inconclusive; x = no result given. Unless noted, calls follow the shape of the dose curve; as a rule, active = well fitted curve in the direction sought with a large enough effect; inconclusive = small, poorly fitted or top-dose-only effect, or another doubt; inactive = no such curve, though single readings can be large; an effect the other way counts as inactive or inconclusive.

SMILES | TRPML1 blocker | TRPV1 agonist | TRPML1 ag | TRHR enhancer-1 | TRHR agonist-1 | TRPV1 PAM | TRHR enhancer-2 | TRHR agonist-2
COc1ccc(OC)c(CN2CCC(Cc3ccccc3)CC2)c1 | -1 | -2 | 0 | 3 | 28 | 19 | -1 | -1%
COc1ccccc1-c1c(C)nn2c(-c3ccccc3)cc(C)nc12 | 0 | u | 5 | -1 | 0 | -13 | x | x
Cc1ccc(C(=O)NCC(c2ccco2)N2CCc3ccccc32)cc1C (stereo not given) | 11 | -2 | 0 | -7 | 1 | 14 | x | x
CC(C)(C)NC(=O)C1N(c2cccnc2)C(=O)C2C(C(=O)Nc3ccccc3)C3(C)C=CC21O3 (stereo not given) | -5 | -4 | 1 | 2 | 1 | -1 | x | x
C=CCC(CC)C(=O)NC(=O)N1CCCc2ccccc21 (stereo not given) | -10 | -1 | 1 | 42* | 0 | 8 | -5 | 0%
CCn1c(N)nc2c1c(=O)n(C)c(=O)n2C | -9 | 6 | 0 | 44* | 1 | -9 | 2 | -1%
CCCC(=O)NC1C2CC3CC(C2)CC1C3 (stereo not given) | -9 | 3 | 1 | 51* | 1 | 3 | -1 | 0%
CS(=O)(=O)c1ccc(Cl)c(NC(=O)COC(=O)c2c(Cl)cccc2Cl)c1 | -5 | 17 | 0 | 41* | -2 | 6 | 2 | 2%
CCCCC(O)C(=O)Nc1cc(C(F)(F)F)ccc1Cl (stereo not given) | x | x | x | 1 | -3 | x | x | x
CC(=O)COc1ccc2cc(-c3ccccc3)c(=O)oc2c1 | 1 | 9 | -1 | -7 | 0 | -2 | x | x
Cc1ccccc1NS(=O)(=O)c1ccc2c3c(cccc13)C(=O)N2C | -2 | -5 | 1 | 61* | -1 | 27 | -9 | 0%
COc1ccc(COC(=O)C2=C(C)NC(=O)NC2c2ccccc2OC(C)C)cc1 (stereo not given) | 8 | 4 | -1 | 48* | 1 | -26 | -3 | 3%
O=C(O)c1ccc(CSc2nnc(-c3ccccc3Cl)n2-c2ccccc2)cc1 | -6 | 1 | 0 | 51* | 1 | 4 | -10 | 0%
O=C1c2ccccc2NC(c2ccccc2OCc2ccccc2)N1Cc1ccco1 (stereo not given) | x | x | -1 | x | x | x | x | x
COc1cc(/C=C2\SC(=S)N(C(Cc3ccccc3)C(=O)O)C2=O)ccc1O (stereo not given) | 1 | 7 | 11 | 4 | 34* | 5 | 0 | u
CCSc1ncnc2nc[nH]c12 | x | x | -1 | x | x | x | x | x
CCc1cccc(NC(=O)COC(=O)c2ccccc2OCc2ccccc2Br)c1 | x | x | 3 | x | x | x | x | x
Cc1ccc(NCc2ccc(O)c3ncccc23)cc1 | 3 | -5 | 1 | 46* | 0 | 5 | 4 | 1%
CNCc1ccccc1Sc1cc(O)ccc1O | 2 | 4 | 0 | 3 | 0 | -3 | x | x
COc1ccc(-c2cc(C(F)F)nc(-n3nc(C)cc3C)n2)cc1 | 3 | 1 | -1 | 53* | -1 | 16 | -9 | 2%
COc1cc(/C=C/c2ccnc3ccccc23)cc(OC)c1OC | x | x | -1 | x | x | x | x | x
CN(C)c1ccc(/C=C/c2sc3ccccc3[n+]2Cc2ccccc2)cc1 | x | x | 1 | x | x | x | x | x
COc1ccc(CCN2C(=O)c3[nH]nc(-c4ccccc4O)c3C2c2ccc(OC)cc2)cc1 (stereo not given) | 48 | x | 0 | 10 | 0 | x | x | x
Cc1ccc(S(=O)(=O)N2CCN(c3nc(-c4ccc(CN5CCOCC5)s4)nc4ccccc34)CC2)cc1 | x | x | -1 | x | x | x | x | x
CCC(C)N1CC(=O)N2C(c3ccc(OC)cc3OC)c3[nH]c4ccccc4c3C[C@H]2C1=O (stereo not given in full) | 2 | 2 | 0 | 75* | -1 | -4 | 1 | -1%
SMILES | TRPML1 blocker | TRPV1 agonist | TRPML1 ag | TRHR enhancer-1 | TRHR agonist-1 | TRPV1 PAM | TRHR enhancer-2 | TRHR agonist-2
COc1cc(/C=C(/C#N)C(=O)NC(C)c2ccccc2)cc(OC)c1O (stereo not given) | 13 | 22 | 9 | 0 | 118* | -6 | 8 | 21µM*
CC1=NN(c2ccc(C(=O)O)cc2)C(=O)CC1 | 2 | 3 | 0 | 44* | 0 | -4 | 5 | 5%
C=CCNC(=O)C(=O)NCC1CCCN1CC (stereo not given) | 14 | -1 | 3 | 42* | 1 | -28 | -4 | 0%
CC(C)(C)n1ncc2c(=O)n(Cc3cc(Cl)ccc3Cl)cnc21 | 25 | x | 2 | x | x | x | x | x
CCCC(=O)Nc1cccc2c1CCCC2 | 3 | -1 | -1 | 49* | 0 | -8 | -1 | 0%
Cc1c(NC(=O)Cn2nc(C(=O)O)c3ccccc3c2=O)c(=O)n(-c2ccccc2)n1C | 7 | 1 | -1 | 46* | 0 | 5 | -3 | -1%
COc1ccc(CN2CC[C@H]3C=CC[C@@H](C(=O)NCc4cccnc4)[C@H]3C2=O)cc1OC | x | x | 0 | x | x | x | x | x
CCCN1C(=O)c2ccccc2NC1c1ccc(Cl)c(Cl)c1 (stereo not given) | 19 | 16 | 3 | 74* | -1 | -7 | -13 | -1%
Cc1ccc(S(=O)(=O)N(CC(=O)N2CCOCC2)c2ccccc2F)cc1 | 20 | 19 | -1 | -10 | 0 | -15 | x | x
O=C(c1ccc2c(c1)OCO2)C1CCCN(C(=O)c2cnn(Cc3ccccc3)c2)C1 (stereo not given) | 2 | 11 | 0 | 41* | -1 | -11 | -7 | 0%
COc1ccc(C(C)(C)C)cc1NC(=O)c1ccc[n+]([O-])c1 | -1 | 0 | -1 | 53* | 1 | 17 | 8 | 1%
CSc1nc(=O)[nH]c2nc[nH]c12 | x | x | 0 | x | x | x | x | x
c1ccc(-c2nc(NCC3CCCO3)c3oc4ccccc4c3n2)cc1 (stereo not given) | 33 | u | 2 | -14 | 0 | -15 | x | x
Cc1nnsc1C(=O)N/N=C/c1ccccc1 | -4 | -3 | -1 | 5 | -1 | 21 | x | x
CCOC1=C/C(=C/c2c(N)n3nc(CC(=O)N4CCCCC4)sc3nc2=O)C=CC1=O | 23 | 7 | 4 | 14 | 61* | 5 | 13 | 16µM*
